Results reported in PubChem BioAssay AID1851 (National Center for Advancing Translational Sciences (NCATS), 2009).
Values joined by “and” are separate entries in the source; they are usually repeats but may differ in a detail not shown here. Equal entries are not always repeated. The campaign covered roughly 16,000 compounds. About 4,000 (25%) were called active. Another 26% or so got no clear call; they are omitted. Not all results are given here. A number with no mark means an inactive call. Calls follow the shape of the dose curve; as a rule, active = well fitted curve in the direction sought with a large enough effect; inconclusive = small, poorly fitted or top-dose-only effect, or effect the other way; inactive = no such curve, though single readings can be large or run the other way.

The molecules below were run against Cytochrome P450 2C9 (Homo sapiens) (UniProt P11712) (assay: Cytochrome panel assay with activity outcomes). Conditions: recombinant CYP, pro-luciferin dealkylation, luminescence, p450-cyp2c9; series mostly up to 57.1 µM; activity, negative = inhibition: at the top concentration.
Chain of Cytochrome P450 2C9 (Homo sapiens) (P11712 whole entry, looked up): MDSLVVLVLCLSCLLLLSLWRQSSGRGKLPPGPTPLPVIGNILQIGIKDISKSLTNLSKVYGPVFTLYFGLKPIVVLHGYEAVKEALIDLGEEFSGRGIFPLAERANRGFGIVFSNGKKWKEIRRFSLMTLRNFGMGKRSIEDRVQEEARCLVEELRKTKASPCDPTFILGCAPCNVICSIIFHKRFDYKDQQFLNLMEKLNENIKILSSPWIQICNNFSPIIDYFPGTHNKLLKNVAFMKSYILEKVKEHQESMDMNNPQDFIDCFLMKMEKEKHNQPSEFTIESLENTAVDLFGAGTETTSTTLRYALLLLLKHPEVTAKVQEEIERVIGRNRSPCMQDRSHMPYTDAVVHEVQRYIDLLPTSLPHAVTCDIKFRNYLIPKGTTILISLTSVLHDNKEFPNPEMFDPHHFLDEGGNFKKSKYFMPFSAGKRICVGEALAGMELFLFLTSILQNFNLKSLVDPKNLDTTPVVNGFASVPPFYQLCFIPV
% is scaled to controls: 0 for no effect and ±100 for the full control effect.

Row | SMILES | AC50 | activity, negative = inhibition
1 | COC(=O)C1CC1C(NC(=O)[C@@H]1CCCN1)c1ccccc1 (stereo not given in full) |  | -23.5%
2 | CC1=C(C(=O)OCc2ccccc2)C(c2ccc(Cl)cc2)NC(=O)N1CCCCCC(=O)O (stereo not given) | 12.6 µM (active) | 
3 | Oc1cccc(-c2nc3c4c(ncn3n2)-c2ccccc2CC42CCCC2)c1 | 7.08 µM (active) | 
4 | CC(=O)OC[C@@H]1O[C@@H](O/N=C2/C[C@@H](O)[C@@H](O)[C@@H]3[C@@H]4C(=O)N(C5CCCCC5)C(=O)[C@H]4CC[C@H]23)[C@H](OC(C)=O)[C@H](OC(C)=O)[C@@H]1OC(C)=O |  | 9.42% [at 11.4 µM]
5 | Cc1ncc(COP(=O)(O)O)c(C)c1O |  | 5.34% [at 11.4 µM]
6 | Cc1c(NC(=O)C23CC4CC(CC(C)(C4)C2)C3)c(=O)n(-c2ccccc2)n1C |  | -19.7%
7 | O=C(CN(Cc1ccccc1)S(=O)(=O)c1ccc2c(c1)OCCO2)N/N=C/c1ccc(F)cc1 | 14.1 µM (active) | 
8 | O=S(=O)(N/N=C\c1cccn1-c1ccccc1)c1ccc2ccccc2c1 |  | 4.26%
9 | COC(=O)/C=C\CCc1coc(/C=C\CNC(=O)OC)n1 |  | -17.2% [at 11.4 µM]
10 | Nc1ccc(S(=O)(=O)NCc2nccs2)cc1 |  | -21.4% [at 11.4 µM]
11 | N#CC1=C(SCC(N)=O)NC2=C(C(=O)c3ccccc32)C1c1ccc(Cl)cc1 (stereo not given) | 6.31 µM (active) | 
12 | COc1ccc(S(=O)(=O)N/N=C(/C)c2cccc(NC(=O)c3ccccc3Cl)c2)cc1 | 0.2 µM (active) | 
13 | CC(=O)Nc1cc(C(F)(F)F)ccc1Oc1cccc(Br)c1 | 3.98 µM (active) | 
14 | CCC(C)C(NC(=O)OCc1ccccc1)C(=O)OCN1C(=O)c2ccccc2C1=O (stereo not given) | 12.6 µM (active) | 
15 | Cc1cc(NC(=O)c2ccccc2Cl)no1 |  | 9.61%
16 | COc1ccc2[nH]cc(CCNc3nc(-c4ccccc4CN(C)C)nc4ccccc34)c2c1 |  | 10.1% [at 2.29 µM]
17 | COc1ccc(-c2cc(C(F)(F)F)nc(NC3CCCC3)n2)cc1OC | 7.94 µM (active) | 
18 | O=C1CSC2(CCN(CCCN3c4ccccc4Sc4ccc(Cl)cc43)CC2)N1 |  | 4.61% [at 11.4 µM]
19 | Cc1ccc(S(=O)(=O)N/N=C/c2ccc(OC3CSC3)cc2)cc1 | 1.41 µM (active) | 
20 | COc1ccc2cc3cc(C(=O)NCCCN4CCOCC4)oc3nc2c1 |  | -4.23%
21 | O=C(O)Cc1cc(I)c(Oc2ccc(O)c(I)c2)c(I)c1 | 5.01 µM (active) | 
22 | CO[C@@H]1COC(=O)[C@H]2CCCN2C(=O)C/C=C\[C@@H](C)[C@H](OC)COC(=O)[C@H]2CCCN2C(=O)C/C=C\[C@H]1C |  | -0.816% [at 11.4 µM]
23 | N#Cc1ccc(C(=O)Nc2ccc(N3CCN(C(=O)c4ccco4)CC3)cc2)c(F)c1 |  | -19.7%

Row | SMILES | AC50 | activity, negative = inhibition
24 | CN(Cc1ccco1)c1ncncc1-c1cccnc1 |  | 10.8% [at 2.29 µM]
25 | CC(C)(Sc1ccc(CCN(CCCCC2CCCCC2)C(=O)NC2CCCCC2)cc1)C(=O)O |  | -9.97%
26 | CN1CCc2cc(Cl)c(O)cc2[C@H](c2ccccc2)C1 |  | 27.1%
27 | CN1CCN(Cc2nc3cccc4c3c([n+]2[O-])-c2ccccc2-4)CC1 |  | -11.8% [at 11.4 µM]
28 | CC[N+](C)(C)c1cccc(O)c1 | inactive | 
29 | O=C1C2CCC(C(O)C2)N1Cc1ccccc1 (stereo not given) |  | -15.5%
30 | Cc1ccccc1C1C(C#N)=C2N=C(N)c3c(sc4c3CCCCC4)N2C2=C1C(=O)CC(C)(C)C2 (stereo not given) | 3.55 µM (active) | 
31 | CCOC(=O)c1c(C)c(C)n2c1NC(=O)C2 |  | -2.03% [at 11.4 µM]
32 | CCN1CNC(=S)N(c2cc(C)ccc2C)C1 |  | 0.18%
33 | Cc1ccc(-n2c(C)cc(/C=C(\C#N)C(=O)NCC3CCCO3)c2C)cc1 (stereo not given) | 17.8 µM (active) | 
34 | CC(=O)OC[C@@H]1O[C@H](C/C=N\O[C@@H](C)c2cn([C@H]3COC[C@H]3O)nn2)C=C[C@@H]1OC(C)=O |  | 17.7% [at 11.4 µM]
35 | C/C(=N\OC(=O)NC1CCCCC1)c1sc(-c2ccccc2)nc1C | 11.2 µM (active) | 
36 | CC(=O)N1CCC2(CCCN(c3ccccn3)C2)CC1 |  | 1.68%
37 | CCOc1cc(NC(=O)c2ccccc2[N+](=O)[O-])c(OCC)cc1NC(=O)CC(C)C |  | 14.7%
38 | NCCSS(=O)(=O)CCN |  | -9.3% [at 11.4 µM]
39 | O=c1cnc2cnc(N3CCOCC3)nc2n1CCc1ccccc1 | 10 µM (active) | 
40 | CCCCOc1ccccc1C1CC(=O)NC2=C1C(=O)CCC2 (stereo not given) | 17.8 µM (active) | 
41 | CCC(=O)O[C@@]1(C(=O)SCF)[C@@H](C)C[C@H]2[C@@H]3C[C@@H](F)C4=CC(=O)C=C[C@@]4(C)[C@]3(F)[C@@H](O)C[C@]21C |  | 12.7% [at 25.6 µM]
42 | CC1CCN(C(=O)c2ccc(COc3ccccc3Cl)o2)CC1 | 17.8 µM (active) | 
43 | Nc1ncnc2c1cnn2-c1ccccc1 |  | -25.6%
44 | COc1ccc(NC2=NC(=S)N(c3ccc(C)cc3)C23CCCCC3)cc1 |  | 20.2%
45 | C[C@@H]1/C=C\CC(=O)OC[C@H](C)C(=O)N[C@@H](Cc2ccccc2)C(=O)OC1 |  | 10.4% [at 11.4 µM]
46 | CO[C@@H]1COC(=O)[C@H](Cc2ccccc2)NC(=O)C/C=C\[C@@H](C)[C@H](OC)COC(=O)[C@@H](C)NC(=O)C/C=C\[C@H]1C |  | -11.8% [at 11.4 µM] and -14.5% [at 11.4 µM]

Row | SMILES | AC50 | activity, negative = inhibition
47 | O=S(=O)(c1ccccc1)N1CCC2(CCCN(c3ncccn3)C2)CC1 | 1 µM (active) | 
48 | Cc1ccc(S(=O)(=O)NCc2cccc([N+](=O)[O-])c2)cc1 |  | 24.1% [at 11.4 µM]
49 | O=C(O)CCC(O)=C1S(=O)(=O)OCCOS1(=O)=O |  | 8.09% [at 11.4 µM]
50 | Cc1cccc(C)c1NC(=O)Nc1ccc(S(N)(=O)=O)cc1 |  | -4.33% [at 11.4 µM]
51 | Cc1cc(=O)[nH]c2c1c(C)nn2C1CCOC(C)(C)C1 (stereo not given) |  | 26.1%
52 | CCC[C@@H]1C[C@@]1(CCC)C(NC(=O)c1ccco1)c1ccc(Cl)cc1 (stereo not given in full) | 15.8 µM (active) | 
53 | C=CCn1c(SCC(=O)Nc2ncc(Cc3ccc(Br)cc3)s2)nnc1-c1ccncc1 |  | -0.753%
54 | CC(C)n1nnc2ccccc2c1=O |  | -24.8%
55 | CCCn1cnc2c(SCC(=O)O)nc(N)nc21 |  | 3.25% [at 11.4 µM]
56 | CN(C)Cc1cc(Cl)c(O)c(CN(C)C)c1 |  | -9.61% [at 11.4 µM]
57 | O=C(c1cccc(F)c1)N1CCC[C@@]2(CCN(c3ccccc3)C2)C1 |  | 4.38%
58 | FC(F)(F)c1ccccc1-c1cc(NCCN2CCOCC2)ncn1 |  | 26.8% [at 2.29 µM]
59 | Cc1cc(C)c(NC(=O)C[C@H](CC(=O)O)c2cccc3ccccc23)c(C(=O)N2CCC3(CCCC3)CC2)c1 |  | -2.73%
60 | CCC(CC)C(=O)c1c[nH]c(C(=O)NCCCN2CCOCC2)c1 |  | -7.46%
61 | CC(=O)OC[C@@H]1O[C@H](C/C=N\O[C@@H](C)CN2CCCCc3nc(C)c(C)cc32)C=C[C@@H]1OC(C)=O |  | 10.2% [at 11.4 µM]
62 | CCOC(=O)c1cn(-c2nc(-c3ccc(Cl)cc3)cs2)c2c(F)c(N3CC(C)OC(C)C3)c(F)cc2c1=O (stereo not given) |  | -40.2%
63 | C#CCCCO/N=C1/C[C@@H](O)[C@@H](O)[C@@H]2[C@@H]3C(=O)N(CC)C(=O)[C@H]3CC[C@H]12 |  | 3.17% [at 11.4 µM]
64 | Nc1nccc(Nc2ccc(S(N)(=O)=O)cc2)n1 |  | -3.1% [at 11.4 µM]
65 | Cc1cccc(NC(=S)NC(=O)CCc2ccccc2)c1 | 7.94 µM (active) | 
66 | Cc1cccc(NC(=O)Cn2c(=O)oc3ccccc32)c1 |  | -13.7%
67 | O=c1c(-c2ccccc2)c(O)c2cccc3c2n1CCC3 |  | 27.1%
68 | COc1ccccc1CNc1ccnc(-c2ccc(N(C)C)cc2)n1 |  | -19.9% [at 2.29 µM]
69 | O=S(=O)(c1ccccc1)N1CCC2(CC1)CN(c1ncccn1)C2 |  | 6.14%

Row | SMILES | AC50 | activity, negative = inhibition
70 | Cc1ccc(NC(=S)N2CCN(C3CCCCC3)CC2)cc1 |  | 4.46%
71 | COc1ccc(OC)c(NC(=O)CC(Cc2ccccc2OC)C(=O)O)c1 (stereo not given) | 2.24 µM (active) | 
72 | CC1(CCC(=O)OC2CCCCC2)OCCO1 |  | -10.2% [at 11.4 µM]
73 | O[C@@H]1[C@@H](OCc2ccccc2)OC[C@H](O)[C@@H]1O |  | 0.912% [at 11.4 µM]
74 | COC(=O)c1cc(Br)c(=O)n(CCc2ccc(O)cc2)c1 | 12.6 µM (active) | 
75 | O=C(CN(Cc1ccco1)C(=O)c1cccc(Cl)c1)Nc1c(Cl)cc(Cl)cc1Cl | 11.2 µM (active) | 
76 | CC(C)C(O)(C#CCN1CCCC1)c1ccccc1 (stereo not given) |  | -10.7%
77 | Cc1ccc2nc(N/N=C/c3ccccc3C#N)nc(-c3ccccc3)c2c1 | 7.08 µM (active) | 
78 | CC(C)C(=O)Nc1cc2c(cc1C(=O)c1ccccc1)OCCO2 | 8.91 µM (active) | 
79 | COc1ccc(/C=C2/S/C(=N/N=C3\CC4CCC3(C)C4(C)C)NC2=O)cc1 (stereo not given) | 8.91 µM (active) | 
80 | CNc1ncnc2ccc(-c3ccccc3OC)cc12 |  | 2.7% [at 2.29 µM]
81 | CN(C)C(=O)/N=N\C(=O)N(C)C |  | -6.5%
82 | CN(c1ccc(C(=O)NCC2CCCO2)cc1)S(=O)(=O)c1ccccc1 (stereo not given) | 25.1 µM (active) | 
83 | c1ccc(SCCc2ccncc2)cc1 | 1.12 µM (active) and 1.26 µM (active) | 
84 | COc1cccc(Nc2ncc3nc(-c4ccccc4)c(=O)n(Cc4cccs4)c3n2)c1 |  | -2.75%
85 | N[C@@H](Cc1ccnnc1)C(=O)O |  | -15.4% [at 11.4 µM]
86 | Cc1nc(SCC(=O)NCCc2ccc(Cl)cc2)nc(C)c1C |  | -28%
87 | Clc1ccccc1-c1ccc2ncnc(NCCN3CCOCC3)c2c1 |  | 24.6% [at 2.29 µM]
88 | CS(=O)(=O)N1CCC2(CC1)CN(C(c1ccccc1)c1ccccc1)C2 |  | 11.5%
89 | NC(=S)N/N=C/c1ccccc1OCc1cccc(Cl)c1 | 1.58 µM (active) | 
90 | CN1CCN(c2cc(-c3ccccc3C(F)(F)F)ncn2)CC1 |  | 4.29% [at 2.29 µM]
